Source: PubChem BioAssay AID1159580 (chemical genetic matrix, 2015)
“And” between values parts separate entries of the source, which are not always exact repeats. Equal values may be shown once. About 2,000 (36%) of roughly 5,500 compounds were called active. Inconclusive results (about 18%) are left out. No stated cut-off is given here; in the data, active means normalized growth mostly below about 0.91 (no sharp cut-off); inconclusive means no clear call, values can overlap the other calls; inactive means mostly above about 0.92. Some of the results follow.

Assay: chemical genetic growth profiling, strain panel (AID 1159580);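 further: tested at 20 µM; growth read once vehicle control cultures reached saturation at 30 °C; 1 = growth at the plate median or of vehicle wells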
Settings: S. cerevisiae deletion strains, growth OD

Measured: normalized growth

C=CCN1CC[C@]23c4c5ccc(O)c4OC2C(=O)CC[C@@]3(O)[C@H]1C5 (stereo partly specified)
inactive: locus YAL013W, strain DEP1, stronger effect = lower value 1.01 | locus YAL021C, strain ccr4, stronger effect = lower value 0.935 | locus YAL026C, strain drs2, stronger effect = lower value 0.979 | locus YAL030W, strain snc1, stronger effect = lower value 0.974 | locus YBL061C, strain skt5, stronger effect = lower value 0.978 | locus YBR009C, strain hhf1, stronger effect = lower value 0.987 | locus YBR021W, strain FUR4, stronger effect = lower value 1.01 | locus YBR023C, strain chs3, stronger effect = lower value 0.972 | locus YBR171W, strain sec66, stronger effect = lower value 0.974 | locus YBR229C, strain ROT2, stronger effect = lower value 1 | locus YBR231C, strain swc5, stronger effect = lower value 0.969 | locus YBR279W, strain paf1, stronger effect = lower value 0.955 | locus YCL011C, strain gbp2, stronger effect = lower value 0.941 | locus YCL016C, strain dcc1, stronger effect = lower value 0.986 | locus YCL029C, strain bik1, stronger effect = lower value 0.996 | locus YCL061C, strain MRC1, stronger effect = lower value 0.979 | locus YCL069W, strain vba3, stronger effect = lower value 0.946 | locus YCR088W, strain abp1, stronger effect = lower value 0.98 | locus YDL005C, strain med2, stronger effect = lower value 0.943 | locus YDL035C, strain GPR1, stronger effect = lower value 1.02 | locus YDL040C, strain nat1, stronger effect = lower value 0.967 | locus YDL074C, strain BRE1, stronger effect = lower value 1.05 | locus YDL101C, strain DUN1, stronger effect = lower value 1.02 | locus YDL134C, strain PPH21, stronger effect = lower value 1 | locus YDL185W, strain tfp1, stronger effect = lower value 1.01 | locus YDL192W, strain arf1, stronger effect = lower value 0.988 | locus YDR001C, strain nth1, stronger effect = lower value 0.971 | locus YDR069C, strain doa4, stronger effect = lower value 0.943 | locus YDR101C, strain arx1, stronger effect = lower value 0.989 | locus YDR137W, strain rgp1, stronger effect = lower value 0.959 | locus YDR150W, strain NUM1, stronger effect = lower value 1 | locus YDR159W, strain sac3, stronger effect = lower value 0.962 | locus YDR162C, strain NBP2, stronger effect = lower value 1.01 | locus YDR195W, strain ref2 0.955 | locus YDR297W, strain sur2, stronger effect = lower value 0.962 | locus YDR318W, strain mcm21, stronger effect = lower value 1 | locus YDR334W, strain swr1, stronger effect = lower value 0.95 | locus YDR335W, strain msn5, stronger effect = lower value 0.974 | locus YDR388W, stronger effect = lower value 1 | locus YDR392W, strain spt3, stronger effect = lower value 0.877 | locus YDR502C, strain sam2, stronger effect = lower value 0.984 | locus YEL003W, strain gim4, stronger effect = lower value 0.936 | locus YEL037C, strain rad23, stronger effect = lower value 0.954 | locus YEL061C, strain CIN8 (second series), stronger effect = lower value 0.962 | locus YEL061C, strain CIN8, stronger effect = lower value 1.01 | locus YER015W, strain faa2, stronger effect = lower value 0.97 | locus YER016W, strain bim1, stronger effect = lower value 0.972 | locus YER110C, stronger effect = lower value 0.992 | locus YER111C, strain swi4, stronger effect = lower value 0.97 | locus YER155C, strain BEM2 (second series), stronger effect = lower value 0.979 | locus YER155C, strain BEM2, stronger effect = lower value 1.01 | locus YER167W, strain BCK2, stronger effect = lower value 0.989 | locus YFR010W, strain ubp6, stronger effect = lower value 0.953 | locus YGL078C, strain dbp3, stronger effect = lower value 1 | locus YGL086W, strain mad1, stronger effect = lower value 0.993 | locus YGL167C, strain pmr1, stronger effect = lower value 0.961 | locus YGL173C, strain kem1, stronger effect = lower value 0.971 | locus YGL227W, strain vid30, stronger effect = lower value 0.97 | locus YGL240W, strain doc1, stronger effect = lower value 0.961 | locus YGL248W, strain PDE1, stronger effect = lower value 1.01 | locus YGL253W, strain hxk2, stronger effect = lower value 0.974 | locus YGR078C, strain PAC10, stronger effect = lower value 1.03 | locus YGR135W, strain pre9, stronger effect = lower value 0.99 | locus YGR229C, strain SMI1, stronger effect = lower value 1 | locus YGR252W, strain gcn5, stronger effect = lower value 0.997 | locus YHR013C, strain ard1, stronger effect = lower value 0.926 | locus YHR027C, strain rpn1, stronger effect = lower value 0.97 | locus YHR030C, strain SLT2, stronger effect = lower value 1 and 0.989 | locus YHR079C, strain IRE1 (second series), stronger effect = lower value 1 | locus YHR094C, strain hxt1, stronger effect = lower value 1 | locus YHR129C, strain ARP1, stronger effect = lower value 1.01 | locus YHR142W, strain chs7, stronger effect = lower value 0.946 | locus YHR200W, strain rpn10, stronger effect = lower value 0.998 | locus YIL066C, strain RNR3, stronger effect = lower value 1.01 | locus YIL073C, strain SPO22, stronger effect = lower value 1.02 | locus YIL125W, strain kgd1, stronger effect = lower value 0.997 | locus YIR030C, strain dcg1, stronger effect = lower value 0.997 | locus YJL092W, strain hpr5, stronger effect = lower value 0.957 | locus YJL095W, strain BCK1 (second series), stronger effect = lower value 0.978 | locus YJL095W, strain BCK1, stronger effect = lower value 1.02 and 1 | locus YJL115W, strain asf1, stronger effect = lower value 0.957 | locus YJL129C, strain trk1, stronger effect = lower value 0.917 | locus YJL134W, strain LCB3, stronger effect = lower value 1.01 | locus YJL154C, strain vps35, stronger effect = lower value 0.971 | locus YJL164C, strain tpk1, stronger effect = lower value 0.984 | locus YJL166W, strain qcr8, stronger effect = lower value 0.959 | locus YJL168C, strain set2, stronger effect = lower value 1 | locus YJL187C, strain SWE1 (second series), stronger effect = lower value 1.03 | locus YJL187C, strain SWE1, stronger effect = lower value 0.964 | locus YJR043C, strain POL32, stronger effect = lower value 1.03 | locus YJR066W, strain TOR1, stronger effect = lower value 0.949
